Assay results from the supplement of paper PMC10849652.
About 7,900 targets were measured; listed, in parts, are those with a hit and a random draw of the rest. About 0.6% of all pairs of compound and target were hits. A number with no mark means an inactive call.

What was measured:
Test in all cases: log2 fold change, soluble protein after heating vs DMSO (PISA); higher = thermal stabilisation; K562 cells, 10 uM, 30 min; active = over 0.2 and 3.5 SD of the protein, either way, in both replicates (recomputed)
IRAK-1-4 Inhibitor I = compound: C1COCCN1CCN2C3=CC=CC=C3N=C2NC(=O)C4=CC(=CC=C4)[N+](=O)[O-] [IRAK-1-4 Inhibitor I]
How it was run: (§1)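 For each measurement, 10 μM compound was applied for 30 min to K562 cells at 2×10^6 cells/mL. Aliquots were heated for 3 min across 48°C-58°C, pooled, and extracted in PBS with 0.5% NP-40 at 4°C; the supernatant after 21,000xg for 90 min was soluble protein. This was quantified by TMTpro 16plex LC-MS/MS with channel sums equalised, and thermal stability was reported relative to control samples from duplicates, on a log2 fold-change scale.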

ibrutinib = compound: C=CC(=O)N1CCC[C@@H](n2nc(-c3ccc(Oc4ccccc4)cc3)c3c(N)ncnc32)C1 [ibrutinib]
How it was run: as §1

[1] = compound: CC(=O)c1cnc2ccc(-c3cc(Cl)c(O)c(Cl)c3)nc2c1N[C@H]1CC[C@H](CN(C)C)CC1
How it was run: as §1

ralimetinib = compound: CC(C)(C)Cn1c(N)nc2ccc(-c3[nH]c(C(C)(C)C)nc3-c3ccc(F)cc3)nc21 [ralimetinib]
How it was run: as §1

[2] = compound: CC(C)(O)CC(=O)NCCn1ccc2ncnc(Nc3ccc(Oc4cccc(C(F)(F)F)c4)c(Cl)c3)c21
How it was run: as §1

[3] = compound: CC(C)C1=C2N=C(C=C(N2N=C1)NCC3=CC=CC=C3)NCCCCCCN
How it was run: as §1

[4] = compound: CC(C)C[C@@H](C=O)NC(=O)[C@H](CC(C)C)NC(=O)[C@H](CC(C)C)NC(=O)OCc1ccccc1
How it was run: as §1

pinometostat = compound: CC(C)N(C[C@H]1O[C@@H](n2cnc3c(N)ncnc32)[C@H](O)[C@@H]1O)[C@H]1C[C@@H](CCc2nc3cc(C(C)(C)C)ccc3[nH]2)C1 [pinometostat]
How it was run: as §1

[5] = compound: CC1=C(C(CC(=O)N1)C2=CC=C(C=C2)C(F)(F)F)C(=O)NC3=C(C=C4C(=C3)C=NN4)F
How it was run: as §1

[6] = compound: CC1=C(C2=C(C=C1)C(=O)C3=CC=CC=C3N2CCCN)C
How it was run: as §1

Sequence of UniProt O00584 (O00584 whole entry, looked up): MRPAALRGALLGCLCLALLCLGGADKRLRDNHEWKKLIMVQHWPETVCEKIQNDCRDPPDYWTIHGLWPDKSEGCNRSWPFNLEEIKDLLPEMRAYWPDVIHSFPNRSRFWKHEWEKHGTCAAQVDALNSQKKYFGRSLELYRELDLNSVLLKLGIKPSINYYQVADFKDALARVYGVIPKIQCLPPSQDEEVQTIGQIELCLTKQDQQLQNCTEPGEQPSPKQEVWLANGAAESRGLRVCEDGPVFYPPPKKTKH
Sequence of UniProt P40938 (P40938 whole entry, looked up): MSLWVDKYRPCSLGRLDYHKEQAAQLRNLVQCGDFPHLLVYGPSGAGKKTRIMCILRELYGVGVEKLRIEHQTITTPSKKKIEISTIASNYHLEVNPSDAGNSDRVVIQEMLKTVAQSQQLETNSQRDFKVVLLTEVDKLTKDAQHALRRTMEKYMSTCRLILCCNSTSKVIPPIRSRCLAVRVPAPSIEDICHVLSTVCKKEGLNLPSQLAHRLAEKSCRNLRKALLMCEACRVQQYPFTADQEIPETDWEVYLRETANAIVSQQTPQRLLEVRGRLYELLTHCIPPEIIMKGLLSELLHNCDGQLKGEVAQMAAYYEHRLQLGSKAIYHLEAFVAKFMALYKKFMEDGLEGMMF
Sequence of UniProt O75792 (O75792 whole entry, looked up): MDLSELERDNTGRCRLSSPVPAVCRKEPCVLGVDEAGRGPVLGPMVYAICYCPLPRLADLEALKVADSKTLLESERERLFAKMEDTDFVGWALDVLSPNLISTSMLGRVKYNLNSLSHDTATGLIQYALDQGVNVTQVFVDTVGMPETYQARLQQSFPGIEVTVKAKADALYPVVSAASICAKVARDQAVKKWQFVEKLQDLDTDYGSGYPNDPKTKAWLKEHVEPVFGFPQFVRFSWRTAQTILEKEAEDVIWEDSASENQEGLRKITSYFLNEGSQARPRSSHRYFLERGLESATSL
Sequence of UniProt Q01974 (Q01974 whole entry, looked up): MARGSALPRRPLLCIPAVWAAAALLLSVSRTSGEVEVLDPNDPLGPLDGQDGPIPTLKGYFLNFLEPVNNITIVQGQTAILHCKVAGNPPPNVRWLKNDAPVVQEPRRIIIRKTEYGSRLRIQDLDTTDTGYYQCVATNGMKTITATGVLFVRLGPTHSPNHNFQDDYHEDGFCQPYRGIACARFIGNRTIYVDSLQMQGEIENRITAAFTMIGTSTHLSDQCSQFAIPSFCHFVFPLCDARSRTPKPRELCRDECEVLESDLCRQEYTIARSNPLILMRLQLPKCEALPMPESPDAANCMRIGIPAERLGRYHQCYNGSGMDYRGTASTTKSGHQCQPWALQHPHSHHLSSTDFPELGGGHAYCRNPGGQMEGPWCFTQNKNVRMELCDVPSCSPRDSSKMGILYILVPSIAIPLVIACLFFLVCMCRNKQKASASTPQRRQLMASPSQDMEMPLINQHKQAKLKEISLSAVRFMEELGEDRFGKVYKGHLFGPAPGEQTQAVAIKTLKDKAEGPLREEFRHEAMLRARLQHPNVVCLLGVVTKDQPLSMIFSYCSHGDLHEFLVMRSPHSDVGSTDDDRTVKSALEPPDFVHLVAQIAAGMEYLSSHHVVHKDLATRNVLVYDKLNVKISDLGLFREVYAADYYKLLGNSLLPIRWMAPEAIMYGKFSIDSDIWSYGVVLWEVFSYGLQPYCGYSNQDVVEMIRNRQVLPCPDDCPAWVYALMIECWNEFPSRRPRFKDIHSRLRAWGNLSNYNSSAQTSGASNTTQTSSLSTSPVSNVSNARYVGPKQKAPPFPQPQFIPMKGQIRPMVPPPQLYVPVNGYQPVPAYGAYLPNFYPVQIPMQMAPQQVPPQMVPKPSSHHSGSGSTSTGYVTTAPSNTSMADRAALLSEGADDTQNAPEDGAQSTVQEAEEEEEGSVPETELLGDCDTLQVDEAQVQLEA
Sequence of UniProt Q8N122 (Q8N122 whole entry, looked up): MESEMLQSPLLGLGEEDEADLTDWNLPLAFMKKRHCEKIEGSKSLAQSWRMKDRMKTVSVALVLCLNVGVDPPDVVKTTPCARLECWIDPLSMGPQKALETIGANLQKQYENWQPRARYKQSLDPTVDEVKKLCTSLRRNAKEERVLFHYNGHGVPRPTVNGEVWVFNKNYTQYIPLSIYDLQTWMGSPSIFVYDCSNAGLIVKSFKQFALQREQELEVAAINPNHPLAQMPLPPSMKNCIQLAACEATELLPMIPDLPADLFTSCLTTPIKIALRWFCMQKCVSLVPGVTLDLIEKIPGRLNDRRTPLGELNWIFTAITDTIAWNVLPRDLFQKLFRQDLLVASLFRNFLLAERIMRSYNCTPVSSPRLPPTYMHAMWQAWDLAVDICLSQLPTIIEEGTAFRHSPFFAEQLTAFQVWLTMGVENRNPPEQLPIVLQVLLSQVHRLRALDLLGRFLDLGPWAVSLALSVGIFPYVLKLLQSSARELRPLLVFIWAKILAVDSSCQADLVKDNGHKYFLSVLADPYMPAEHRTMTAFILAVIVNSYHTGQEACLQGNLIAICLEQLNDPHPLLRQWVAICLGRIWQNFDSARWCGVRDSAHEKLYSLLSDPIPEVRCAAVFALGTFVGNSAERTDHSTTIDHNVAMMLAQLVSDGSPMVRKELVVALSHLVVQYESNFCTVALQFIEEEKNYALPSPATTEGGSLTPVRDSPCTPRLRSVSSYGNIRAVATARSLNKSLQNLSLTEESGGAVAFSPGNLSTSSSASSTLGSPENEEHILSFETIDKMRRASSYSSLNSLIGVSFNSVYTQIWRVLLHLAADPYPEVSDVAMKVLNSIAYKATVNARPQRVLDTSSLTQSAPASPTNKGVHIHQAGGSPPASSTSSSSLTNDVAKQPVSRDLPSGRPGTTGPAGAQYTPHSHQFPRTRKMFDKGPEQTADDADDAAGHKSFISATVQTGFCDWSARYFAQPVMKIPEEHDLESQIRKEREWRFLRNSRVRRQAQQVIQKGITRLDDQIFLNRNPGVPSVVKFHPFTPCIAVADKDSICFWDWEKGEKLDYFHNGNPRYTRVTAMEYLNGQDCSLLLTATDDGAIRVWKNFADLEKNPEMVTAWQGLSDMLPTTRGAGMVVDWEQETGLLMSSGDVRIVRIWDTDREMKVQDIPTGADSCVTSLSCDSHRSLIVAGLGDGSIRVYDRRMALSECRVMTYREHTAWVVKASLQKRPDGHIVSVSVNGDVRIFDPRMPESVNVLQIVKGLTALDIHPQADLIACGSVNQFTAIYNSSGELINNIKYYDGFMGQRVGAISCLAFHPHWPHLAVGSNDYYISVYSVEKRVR
Sequence of UniProt P46063 (P46063 whole entry, looked up): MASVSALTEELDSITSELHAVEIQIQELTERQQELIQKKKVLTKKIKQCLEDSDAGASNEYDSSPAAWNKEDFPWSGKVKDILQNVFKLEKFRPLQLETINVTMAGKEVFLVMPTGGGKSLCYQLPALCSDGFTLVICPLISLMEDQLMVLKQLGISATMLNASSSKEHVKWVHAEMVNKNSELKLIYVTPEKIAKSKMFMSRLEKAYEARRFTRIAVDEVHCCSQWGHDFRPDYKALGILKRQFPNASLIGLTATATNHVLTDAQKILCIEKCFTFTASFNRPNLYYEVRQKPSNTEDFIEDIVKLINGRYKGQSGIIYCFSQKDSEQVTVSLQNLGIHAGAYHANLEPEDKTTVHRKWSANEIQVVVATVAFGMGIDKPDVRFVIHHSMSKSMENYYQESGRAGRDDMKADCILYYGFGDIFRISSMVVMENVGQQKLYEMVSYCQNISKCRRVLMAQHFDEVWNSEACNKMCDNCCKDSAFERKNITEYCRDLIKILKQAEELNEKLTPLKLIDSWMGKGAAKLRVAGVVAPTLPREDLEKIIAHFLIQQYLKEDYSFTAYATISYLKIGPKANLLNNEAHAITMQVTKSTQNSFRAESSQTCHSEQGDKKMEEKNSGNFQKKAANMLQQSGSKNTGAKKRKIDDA
Sequence of UniProt P54136 (P54136 whole entry, looked up): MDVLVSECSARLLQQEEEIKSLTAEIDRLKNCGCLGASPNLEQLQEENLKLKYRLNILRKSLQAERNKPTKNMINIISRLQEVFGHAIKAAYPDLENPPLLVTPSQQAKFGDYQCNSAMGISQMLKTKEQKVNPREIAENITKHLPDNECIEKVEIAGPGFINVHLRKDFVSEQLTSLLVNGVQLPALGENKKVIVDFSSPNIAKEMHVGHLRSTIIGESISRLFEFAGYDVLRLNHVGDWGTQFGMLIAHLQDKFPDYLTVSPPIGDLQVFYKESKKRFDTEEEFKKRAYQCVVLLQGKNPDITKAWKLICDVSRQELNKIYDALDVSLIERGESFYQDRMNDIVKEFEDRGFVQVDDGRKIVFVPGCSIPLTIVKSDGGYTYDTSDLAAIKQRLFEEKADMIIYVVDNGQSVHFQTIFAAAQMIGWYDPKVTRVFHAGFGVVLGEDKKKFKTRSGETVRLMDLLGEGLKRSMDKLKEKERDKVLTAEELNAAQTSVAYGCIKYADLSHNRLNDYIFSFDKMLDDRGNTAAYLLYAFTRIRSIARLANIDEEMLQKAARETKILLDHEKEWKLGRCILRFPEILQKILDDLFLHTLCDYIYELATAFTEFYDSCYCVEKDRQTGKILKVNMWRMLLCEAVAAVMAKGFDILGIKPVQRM
Sequence of UniProt O00560 (O00560 whole entry, looked up): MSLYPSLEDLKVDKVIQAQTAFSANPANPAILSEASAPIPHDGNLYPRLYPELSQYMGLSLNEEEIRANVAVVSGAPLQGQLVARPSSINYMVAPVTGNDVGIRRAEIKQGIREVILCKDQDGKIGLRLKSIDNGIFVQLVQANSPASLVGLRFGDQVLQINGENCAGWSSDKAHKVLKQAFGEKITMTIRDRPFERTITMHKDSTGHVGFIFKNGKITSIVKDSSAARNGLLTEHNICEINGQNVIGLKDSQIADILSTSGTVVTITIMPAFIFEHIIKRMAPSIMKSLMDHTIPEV
Sequence of UniProt Q8N5L8 (Q8N5L8 whole entry, looked up): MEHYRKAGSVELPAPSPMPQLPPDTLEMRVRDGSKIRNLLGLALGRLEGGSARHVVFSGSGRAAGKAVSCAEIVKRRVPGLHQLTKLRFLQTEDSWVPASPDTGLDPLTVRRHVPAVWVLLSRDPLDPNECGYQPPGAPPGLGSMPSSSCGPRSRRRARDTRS

Target	log2 fold change (IRAK-1-4 Inhibitor I)	log2 fold change (ibrutinib)	log2 fold change [1]	log2 fold change (ralimetinib)	log2 fold change [2]	log2 fold change [3]	log2 fold change [4]	log2 fold change (pinometostat)	log2 fold change [5]	log2 fold change [6]
RPS6KA3 (UniProt P51812)	0.03	-0.048	-0.194	-0.359 (active)	-0.061	-0.076	0.121	0.011	0.01	0.001
RPS20 isoform 2 (UniProt P60866)	-0.103	0.012	0.02	0.041	0.046	-0.03	0.012	0.123	0.195	-0.368 (active)
RPP25L (UniProt Q8N5L8)	-0.102	0.021	-0.004	0.049	-0.015	-0.293	0.035	-0.002	-0.014	-0.288 (active)
RALY (UniProt Q9UKM9)	-0.315	0.001	-0.21	-0.029	0.055	-0.101	0.083	0.129	0.068	-0.311
RNASET2 (UniProt O00584)	0.028	0.042	0	-0.082	0.029	-0.206	-0.004	-0.014	0.045	-0.061
RARS (UniProt P54136)	-0.087	-0.024	0.12	0.097	-0.001	-0.545 (active)	0.096	0.32	0.03	0.009
SH3GLB2 (UniProt Q9NR46)	0.028	0.004	-0.047	0.033	0.028	-0.27 (active)	0.066	-0.004	0.001	-0.021
SCAF11 (UniProt Q99590)	0.076	0.099	0.714 (active)	0.166	-0.084	0.134	0.213	0.157	-0.036	0.112
RNF167 (UniProt Q9H6Y7)	-0.001	0.015	0.039	-0.018	-0.025	-0.047	-0.009	0.015	0.064	0
RECQL (UniProt P46063)	0.013	0.002	-0.023	-0.024	-0.039	-0.033	-0.02	-0.013	-0.031	0.266 (active)
RRAGC (UniProt Q9HB90)	0.033	-0.009	-0.057	-0.056	0.004	-0.18	0.068	-0.008	0.024	0.034
RIPK1 (UniProt Q13546)	-0.104	-0.081	-0.201	0.195	-0.023	-0.23	0.14	0.123	-0.014	0.056
RHOXF2 (UniProt Q9BQY4)	0.012	0.003	0.002	0.051	-0.031	-0.03	0.027	-0.037	0.027	-0.007
RPTOR (UniProt Q8N122)	0	0.051	-0.145	-0.022	-0.129	-0.187	-0.011	-0.012	-0.03	0.009
ROR2 (UniProt Q01974)	-0.003	-0.014	-0.72 (active)	0.045	-0.058	-0.018	-0.001	0.045	-0.059	0.115
RFC3 (UniProt P40938)	0.003	0.025	-0.101	0.021	-0.087	-0.012	-0.047	-0.057	0	0.09
RDH11 (UniProt Q8TC12)	0.032	0.067	-0.145	0.059	-0.126	-0.74 (active)	0.117	0.013	-0.028	0.103
SACM1L (UniProt Q9NTJ5)	0.008	-0.031	-0.022	0.064	-0.007	-0.262 (active)	-0.01	-0.042	-0.035	0.029
SDCBP (UniProt O00560)	0.021	0.139	-0.02	-0.036	-0.064	-0.671 (active)	0.181	0.057	0.073	-0.007
SHCBP1 (UniProt Q8NEM2)	-0.11	-0.072	-0.013	0.025	-0.121	-0.516 (active)	0.012	0.066	0.074	0.02
SAAL1 (UniProt Q96ER3)	0.019	-0.035	0.578 (active)	-0.033	-0.112	0.012	0.032	0.073	0.026	0.239 (active)
RABGAP1L isoform 3 (UniProt Q5R372)	0.057	0.02	0.011	-0.012	-0.206	-0.068	-0.034	-0.006	-0.137	0.055
SESN2 (UniProt P58004)	-0.143	0.034	0	0.21	-0.049	-0.407	0.055	0.081	0.041	-0.017
SART3, A0A499FI31	-0.021	-0.017	0.062	0.002	-0.033	-0.379 (active)	-0.051	-0.025	0.021	-0.377 (active)
RPS27A (UniProt P62979)	-0.055	0.141	0.054	0.082	0.216	0.051	0.114	0.078	0.157	-0.557 (active)
SEC31A (UniProt O94979)	-0.076	-0.11	0.005	0.028	-0.054	-0.008	0.033	0.071	0.016	0.095
RETSAT (UniProt Q6NUM9)	-0.09	0.042	0.01	0.012	0.178	-0.048	-0.007	-0.012	-0.037	0.059
RNASEH2A (UniProt O75792)	0	0.008	-0.07	-0.08	-0.029	-0.122	0.074	-0.003	0.001	0.042
RHEB (UniProt Q15382)	0.006	-0.016	-0.04	-0.112	-0.01	0.027	-0.055	-0.035	-0.014	0.093
RBIS (UniProt Q8N0T1)	-0.038	0.019	-0.109	-0.021	0.083	-0.001	0.281 (active)	0.044	0.066	-0.478 (active)
